Paper PMC5540273 (PLoS ONE, 2017)

How the values were obtained:
CDC2L1 = system: T1, CDC2L1
T1 construct: gene CDK11B
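Also: kd values determined as follow-up on hits from a single-replicate KINOMEscan panel screen.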

Q: What does the source list for `Cc1ccc(NC(=O)c2ccc(Cl)cc2)cc1-c1ccc(C(=O)Nc2ccncc2)cc1` [GSK1398467]?
A: Kd (CAMK2A): > 10 µM; Kd (CAMK2B): > 10 µM

Q: `COc1cccc(NC(=O)Nc2ccc(C)c(-c3ccc(C(=O)Nc4ccncc4)cc3)c2)c1` [GSK1398474] was tested. Which Kd (BRSK2) did it give?
A: > 10 µM

Q: With `CC(=O)c1c(C)c2cnc(Nc3ccn(C)n3)nc2n(C2CCCC2)c1=O` as the compound, how does the Kd (CDC2L2) read?
A: > 10 µM

Q: Which Kd (BUB1) does the source give for `CSc1ccc(-c2nc3n(c2-c2ccncc2)CCC3)cc1` [SKF-105561] here?
A: 0.26 µM

Q: With `O=c1cc(N2CCOCC2)nc2n(Cc3ccccc3F)ccn12` [GSK2297428] as the compound, how does the Kd (BRSK2) read?
A: > 10 µM

Q: Which Kd (CAMKK1) does the source give for `CN1c2ccc(-c3ccc(C(N)=O)cc3)cc2-c2[nH]ncc2S1(=O)=O` here?
A: > 10 µM

Q: Which Kd (BUB1) does the source give for `CS(=O)(=O)Cc1ccc(Nc2nccc(-c3c(-c4cccc(NC(=O)C5CCCCC5)c4)nn4ncccc34)n2)cc1` [GSK350559] here?
A: 0.029 µM

Q: What does the source list for `COC(=O)c1cccc(NC(=O)NC2CCN(c3ccnc(Nc4ccc(OC)cc4)n3)C2)c1` (centres unmarked) [GSK1379746]?
A: Kd (CAMK2A): > 10 µM; Kd (CAMK2B): > 10 µM

Q: `CCCCc1nn2ncccc2c1-c1ccnc(NC2CC2)n1` [GW684374] was tested. Which Kd (BUB1) did it give?
A: 3.3 µM

Q: For `COc1ccc2cc(-c3nc(-c4ccccc4C(C)C)[nH]c3-c3ccncc3)ccc2c1` [SB-660566], which Kd (BUB1) is on record?
A: 0.47 µM

Q: For `c1ccc(-c2ccnc3[nH]ccc23)cc1` [SB-693578], which Kd (BRSK2) is on record?
A: > 10 µM

Q: Which Kd (CAMK2G) does the source give for `COc1cccc(CNC(=O)NC2CCN(c3ccnc(Nc4ccc(F)cc4)n3)C2)c1` (centres unmarked) [GSK1379723] here?
A: > 10 µM

Q: For `O=C1NC(=O)C(c2ccc(Cl)cc2)=C1Nc1ccc(O)cc1` [SB-340867], which Kd (CAMK1D) is on record?
A: > 10 µM

Q: And the Kd (CAMK1)?
A: > 10 µM

Q: For `Fc1ccc(-c2nc[nH]c2-c2ccncc2)cc1` [SB-217360], which Kd (BUB1) is on record?
A: 0.89 µM

Q: With `COc1cc2ncnc(Nc3cccc(Br)c3)c2cc1OC.Cl` [GI230329] as the compound, how does the Kd (BUB1) read?
A: 0.13 µM

Q: Which Kd (BRSK2) does the source give for `Cc1ccccc1Cn1ccn2c(=O)cc(N3CCOCC3)nc12` [GSK2269905] here?
A: > 10 µM

Q: How did the Kd (CAMK2A) turn out when `O=C(Nc1n[nH]c2nc(-c3cccs3)c(Br)cc12)C1CC1` [SB-735297] was run?
A: > 10 µM

Q: What about the Kd (CAMK2B) of the same compound?
A: > 10 µM

Q: Which Kd (BRSK2) does the source give for `COc1ccc(-c2coc3ccc(-c4nnc(C)o4)cc23)cc1` here?
A: > 10 µM

Q: What does the source list for `CNc1nc(-c2ccc3c(N)n[nH]c3c2)cc(N2C[C@@H](C(=O)Nc3ccccc3)CC[C@H]2C)n1` [GSK2298859]?
A: Kd (CAMK2A): > 10 µM; Kd (CAMK2B): > 10 µM

Q: With `Cc1c(Cn2c3ccccc3n3c(=O)cc(N4CCOCC4)nc23)cccc1C(F)(F)F` [GSK2306394] as the compound, how does the Kd (CDC2L1) read?
A: > 10 µM

Q: With `Cc1nccc(-c2c(-c3ccc(F)cc3)ncn2CCCN2CCOCC2)n1.Cl` [SB-282975] as the compound, how does the Kd (CDC2L1) read?
A: > 10 µM
